Results reported in PubChem BioAssay (NCI).
Several values for one entry are separate records, joined by “and”; a condition that tells them apart may be missing. Equal values may be shown once. This is part of a sample that, as a whole, favours compounds with a hit. Of some 83,000 tested, about 20% had one in any assay.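 A percent growth of 40 corresponds to 60% growth inhibition; 0 means no net growth; -100 means all cells died. Active threshold: below 10.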 Activity calls are given as the source filed them.

What was measured:
Experiment in all cases: NCI-60 one-dose screen, 48 h (100 = growth as untreated, 0 = no growth, -100 = all killed)
[1] = system: HCT-15 colon
[2] = system: SNB-75 CNS
[3] = system: SNB-19 CNS
[4] = system: U251 CNS
[5] = system: PC-3 prostate
[6] = system: SK-MEL-5 melanoma
[7] = system: UACC-62 melanoma
[8] = system: LOX IMVI melanoma
[9] = system: SK-MEL-28 melanoma
[10] = system: SK-MEL-2 melanoma
[11] = system: EKVX NSCLC
[12] = system: SN12C renal
[13] = system: UO-31 renal
[14] = system: TK-10 renal
[15] = system: ACHN renal
[16] = system: A498 renal
[17] = system: CCRF-CEM leukemia
[18] = system: HT29 colon
[19] = system: CAKI-1 renal
[20] = system: MOLT-4 leukemia; conditions: 10 µM unless noted

Measured: growth

CC#C[C@]1(O)CC[C@H]2[C@@H]3CCC4=CC(=O)CCC4=C3[C@@H](c3ccc4c(c3)OCO4)C[C@@]21C
active: [1]; 100 µM -13.9% | [2]; 100 µM -6.95% | [3]; 100 µM 4.26% | [4]; 100 µM -49.5% | [5]; 100 µM 0.372% | [6]; 100 µM -80.3% | [7]; 100 µM -50.1% | [8]; 100 µM -89.6% | [9]; 100 µM -52.3% | [10]; 100 µM -50.8% | [11]; 100 µM -10.7% | [12]; 100 µM -16.1% | [13]; 100 µM -42.4% | [14]; 100 µM -25.2% | [16]; 100 µM -59.7% | [17]; 100 µM -11.2%
inactive: [1]; 10 µM 69.3% | [2]; 10 µM 58.6% | [3]; 10 µM 75.8% | [4]; 10 µM 76.1% | [5]; 10 µM 67.4% | [6]; 10 µM 83.6% | [7]; 10 µM 56.6% | [8]; 10 µM 83.7% | [9]; 10 µM 108% | [10]; 10 µM 71.1% | [11]; 10 µM 72.4% | [12]; 10 µM 91.2% | [13]; 10 µM 66.1% | [14]; 10 µM 69.9% | [15]; 10 µM unless noted 80.4% | [16]; 10 µM 63% | [17]; 10 µM 89.9%

Nc1n[nH]c(=S)n1-c1ccc(Cl)cc1
inactive: [1]; 10 µM unless noted 99.3% | [18]; 10 µM unless noted 101% | [2]; 10 µM unless noted 82% | [3]; 10 µM unless noted 99.4% | [4]; 10 µM unless noted 98.1% | [5]; 10 µM unless noted 97.1% | [6]; 10 µM unless noted 105% | [7]; 10 µM unless noted 96.2% | [8]; 10 µM unless noted 94.6% | [9]; 10 µM unless noted 101% | [10]; 10 µM unless noted 99.9% | [11]; 10 µM unless noted 106% | [12]; 10 µM unless noted 100% | [13]; 10 µM unless noted 89% | [14]; 10 µM unless noted 92.6% | [15]; 10 µM unless noted 103% | [19]; 10 µM unless noted 119% | [16]; 10 µM unless noted 109% | [17]; 10 µM unless noted 96.7%

Cc1[nH]c(-c2nc3ccccc3[nH]2)c(C)c1C(=O)NC(C)C1CCCCC1 (configuration not stated)
inactive: [1]; 10 µM 69% | [18]; 10 µM 94.8% | [3]; 10 µM 86.6% | [4]; 10 µM 96.7% | [5]; 10 µM 78.5% | [6]; 10 µM 80.2% | [7]; 10 µM 78.1% | [8]; 10 µM unless noted 84.7% | [9]; 10 µM 89.2% | [11]; 10 µM 93.2% | [13]; 10 µM 89% | [14]; 10 µM 103% | [15]; 10 µM 99% | [19]; 10 µM 85.8% | [17]; 10 µM 81.3%
active: [1]; 100 µM -80.6% | [18]; 100 µM -38.4% | [3]; 100 µM -94.7% | [4]; 100 µM -64.5% | [5]; 100 µM -58.3% | [6]; 100 µM -99.6% | [7]; 100 µM -96.5% | [9]; 100 µM -94.9% | [11]; 100 µM -84.9% | [13]; 100 µM -97.8% | [14]; 100 µM -91% | [15]; 100 µM -90.9% | [19]; 100 µM -97.2% | [16]; 10 µM unless noted -93.3% [100 µM] | [17]; 100 µM -72.7%

CCCCCCCCCCCCCCCc1cc(O)ccc1N
inactive: [1]; 10 µM unless noted 89.4% and 75.6% | [18]; 10 µM unless noted 105% and 107% | [2]; 10 µM unless noted 63.5% and 30.1% | [3]; 10 µM unless noted 96.8% and 118% | [4]; 10 µM unless noted 68.1% and 81.1% | [5]; 10 µM unless noted 34.6% and 22.2% | [6]; 10 µM unless noted 100% and 78.6% | [7]; 10 µM unless noted 84.3% | [9]; 10 µM unless noted 106% and 103% | [10]; 10 µM unless noted 105% and 106% | [11]; 10 µM unless noted 86.6% and 85.6% | [12]; 10 µM unless noted 51.2% and 62.2% | [14]; 10 µM unless noted 123% and 98.3% | [15]; 10 µM unless noted 90% and 76.8% | [16]; 10 µM unless noted 133% and 122%
34.5% (inactive) and -35.1% (active): [8]; 10 µM unless noted
active: [17]; 10 µM unless noted 5.23% and -6.89% | [20] -1.13% and -2.69%
68.2% (inactive) and 1.52% (active): [19]; 10 µM unless noted
-59.8% (active) and 20.5% (inactive): [13]; 10 µM unless noted
